NR0B1 inh: inhibits human nuclear receptor DAX1. P51843. HEK293 Gal4-DAX1 luciferase reporter, luminescence. inhibition, % at 6.75 µM. actives 0.99% (n = 340,000). AID 504766;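 active = inhibition above the mean over all tested compounds plus 3 SD, cut at about 4.2% in these data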;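 also: inhibition shows as a rise in luminescence from relieved DAX1 repression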
HSF1 inhib: HSF1 inhibition; NIH3T3-HGL HSE-luciferase, MG132-induced, luminescence 8 h; hits give low values; activity change, negative = inhibition, % at 7.5 µM (by protocol); actives 0.77% (n = 300,000); AID 2098;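 active = more than half of replicate wells show activity change below -50%, luminescence cut by over half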;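 also: luciferase reports HSF-1 transcriptional activity via heat shock element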
AHR activator: activates the human aryl hydrocarbon receptor; AHR-responsive luciferase reporter cells, luminescence; actives 2.5% (n = 320,000); activation, % at 5 µM; P35869; in the data active = activation above about 47%
FXN GAA850 act: increases GAA850 frataxin promoter reporter activity; actives 0.56% (n = 360,000); activation, % at 6 µM; HEK293 lucGAA850 FXN promoter luciferase reporter, 24 h; percent of 10 µM SAHA response;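 active = activation above the average of all compounds screened plus 3 SD, cutoff fixed separately per campaign, cut at about 7.5% in these data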
HSF-1 act: increases HSF-1 driven luciferase reporter signal; NIH3T3-HGL HSF-1 luciferase reporter, MG132, 8 h; 100% = twice DMSO control signal; activation, % at 9 µM; actives 1.7% (n = 300,000); AID 504408;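 active = mean replicate activation of at least 50% with a set share of replicates each reaching 50%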
AHR act confirm: human AHR activation, confirmation. shares compounds with AHR activator. human cells, AHR-responsive luciferase reporter, luminescence. activation, % at 9 µM. actives 87% (n = 2,300). AID 2845; in the data active = activation above about 49%;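 also: HepG2 hepatoma cells carrying a DRE-driven firefly luciferase reporter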
PXR act counter: counter-screen for AHR activators: human PXR activators. cell-based PXR reporter, luciferase luminescence. AID 434939. activation, % at 11.6 µM. actives 88% (n = 2,300). shares compounds with AHR activator; in the data active = activation above about 11%;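 also: human hepatoma DPX-2 cells expressing full-length human PXR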
Target sequence (O75469 whole entry, looked up): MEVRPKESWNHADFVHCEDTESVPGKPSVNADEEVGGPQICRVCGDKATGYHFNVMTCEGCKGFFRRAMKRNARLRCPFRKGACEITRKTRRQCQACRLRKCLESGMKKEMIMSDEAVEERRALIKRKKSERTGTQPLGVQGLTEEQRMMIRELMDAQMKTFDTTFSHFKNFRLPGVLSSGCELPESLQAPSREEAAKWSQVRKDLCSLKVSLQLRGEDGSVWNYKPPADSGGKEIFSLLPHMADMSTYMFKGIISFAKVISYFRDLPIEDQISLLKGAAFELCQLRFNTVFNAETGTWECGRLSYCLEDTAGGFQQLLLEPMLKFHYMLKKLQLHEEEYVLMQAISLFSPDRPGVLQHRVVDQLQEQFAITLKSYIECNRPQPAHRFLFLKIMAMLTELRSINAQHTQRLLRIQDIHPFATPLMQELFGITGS
Numbers stand for hits; n = inactive; x = no result given. A selection: hits, their analogues and other compounds. The true share with any hit is near 5.4%.

SMILES | NR0B1 inh | HSF1 inhib | AHR activator | FXN GAA850 act | HSF-1 act | AHR act confirm | PXR act counter
O=C(Nc1ccc(Br)cc1)c1ccc(Br)c(S(=O)(=O)Nc2cccnc2)c1 | n | n | 98 | n | n | 56 | n
CC(=O)/C(=N/Nc1ccc(Br)cc1)Sc1cccc2cccnc12 | n | n | 125 | n | 67 | 116 | 180
Cc1[nH]c2ccccc2c1/C=N/NC(=O)Nc1ccccc1 | n | n | 95 | n | n | 136 | 46
CC1CCCC/C1=N\NC(=S)Nc1cccnc1 (stereo unspecified) | n | n | 113 | n | n | 73 | 12
COCCSc1nnc(NC(=O)c2ccc3c(c2)OCO3)s1 | n | n | 99 | n | n | 89 | 27
COc1ccccc1NC(=O)CCCCCN1C(=O)c2cccc3cccc(c23)C1=O | n | n | 85 | n | n | n | 56
O=C(Nc1ccc2ncccc2c1)c1cc(Cl)ccc1Cl | n | n | n | n | n | x | x
CCN(CC)C(=O)c1sc(NC(=O)c2c(OC)cccc2OC)c(C#N)c1C | n | n | 132 | n | n | 92 | 173
C=CCN=C1SC(C)(C)C(=O)N1S(=O)(=O)c1ccc(C)cc1 | n | n | n | n | n | x | x
CCn1c(SCc2nc3ccccc3s2)nnc1-c1ccccc1 | n | n | n | n | n | x | x
COc1ccccc1NC(=O)C1CCCN(c2cnccn2)C1 (stereo unspecified) | n | n | 96 | n | n | 80 | 24
CCNC(=S)/N=C(/Nc1ccccc1)Nc1nc(C)cc(C)n1 | x | n | 80 | n | n | 113 | 64
CCOC(=O)N1CCN(c2c(-c3ccc(C)cc3)c(=O)c2=O)CC1 | n | n | n | n | n | x | x
Cc1ccccc1NC(=O)c1ccc(C)c(S(=O)(=O)Nc2cccnc2)c1 | n | n | n | n | n | x | x
Cc1cccc(NC(=S)N/N=C/c2ccc3c(c2)OCO3)c1 | n | n | 94 | n | n | 71 | 87
O=C(CSc1nnc(NC(=O)c2ccc3c(c2)OCO3)s1)NCc1ccco1 | n | x | 82 | n | x | n | 11
CCCn1nnnc1NCc1ccccc1C | n | n | n | n | n | x | x
O=C(N/N=C/c1cccc2ccccc12)c1ccccc1Cl | n | n | x | n | n | x | x
Cc1ccccc1NC(=O)C(C)OC(=O)C1CCCO1 (stereo unspecified) | n | x | x | n | x | x | x
COc1ccc2c(c1)O[C@H](c1ccc3c(c1)OCO3)[C@@H](O)C2=O | n | n | 87 | n | n | 95 | 26
COc1cc(OC)cc(C(=O)NC2=NCCS2)c1 | n | n | 95 | n | n | 101 | 20
CCOc1ccc(Br)cc1S(=O)(=O)NCC(c1ccc(OC)cc1)N1CCOCC1 (stereo unspecified) | n | x | x | n | x | x | x
COC(=O)N/N=C\C=C\c1ccc2c(c1)OCO2 | n | n | n | n | n | x | x
CNS(=O)(=O)c1ccc(NC(=O)c2ccoc2C)cc1 | n | n | n | n | n | x | x
C/C(=N\Nc1ccc([N+](=O)[O-])cc1[N+](=O)[O-])c1ccc(-n2nncc2C(C)(C)C)cc1 | n | n | 120 | n | n | 78 | 38
SMILES | NR0B1 inh | HSF1 inhib | AHR activator | FXN GAA850 act | HSF-1 act | AHR act confirm | PXR act counter
COC(=O)C1=C(C)N(CC2CC2)C(=O)N[C@H]1c1ccccc1 | n | n | n | n | n | x | x
COCCN(CCOC)C(=O)COC(=O)c1cc([N+](=O)[O-])ccc1Cl | n | n | n | n | n | x | x
Cc1[nH]c2ccccc2c1/C=N/NC(=O)CCC(=O)Nc1ccccc1 | n | x | n | n | x | x | x
N#Cc1ccc(C23OCCN2CCn2c3c3ccccc3[n+]2[O-])cc1 (stereo unspecified) | n | x | 112 | n | x | 122 | 46
COc1ccc(CNC(=O)c2cccc(S(=O)(=O)N3CCCCC3)c2)cc1OC | n | x | n | n | x | x | x
Cc1ccc(CNC(=O)CCC2CCCN(Cc3cc4ccccc4o3)C2)o1 (stereo unspecified) | n | n | n | n | n | x | x
C/C(=N\NC(=O)c1cc(-c2ccc(Br)s2)[nH]n1)c1ccncc1 | n | n | n | n | n | x | x
CCCCCCC(=O)Nc1nc(C)c(-c2csc(Nc3cc(Cl)ccc3C)n2)s1 | n | n | 79 | n | n | 81 | 17
O=C(O)/C=C/c1ccc(Oc2ncccn2)cc1 | n | n | n | n | n | x | x
